# Measurements from publication PMC6925144, “A prospective compound screening contest identified broader inhibitors for Sirtuin 1” (Scientific Reports, 2019).
# In all, about 3,200 compounds were measured (“TSA(without NAD+) / Primary screening (TSA) / delta Tm (K)”: median about -0.07, highest 2% from about 0.37 on). The list comes from a sample in which the highest values are over-represented; it also holds similar structures and randomly drawn compounds.
# Target: NAD-dependent deacetylase Sirtuin 1 (human, UniProt Q96EB6)
# Test: primary screen, delta tm
# Set-up: single well (n = 1)
# Details: 10 µM
# Description: A total of 3,192 compounds extracted from the proposed lists were first screened by thermal shift assay (TSA), which determined a melting temperature shift (ΔTm) of Sirtuin 1 upon the addition of a test compound at a concentration of 10 µM (n = 1) with primary hit criteria of ΔTm > 0.45 K or ΔTm < −1.5 K. Primary hits (48 compounds) were retested in the same assay at three concentrations (5, 10, 20 µM, n = 4) for hit confirmation and for dose-dependency check. Secondary hits (41 compounds) were checked their selectivity for Sirtuin 1 based on counterscreening on unrelated protein targets (bovine carbonic anhydrase (CA) and recombinant SH2 domain of hABL1 kinase (ABL1)) at three different concentrations (5, 10, 20 µM, n = 4), which yielded 38 hit compounds, hereafter referred to as TSA hits. The TSA screening above was conducted in the absence of NAD+.
# Chain of NAD-dependent deacetylase Sirtuin 1 (Q96EB6 2-747 limits assumed): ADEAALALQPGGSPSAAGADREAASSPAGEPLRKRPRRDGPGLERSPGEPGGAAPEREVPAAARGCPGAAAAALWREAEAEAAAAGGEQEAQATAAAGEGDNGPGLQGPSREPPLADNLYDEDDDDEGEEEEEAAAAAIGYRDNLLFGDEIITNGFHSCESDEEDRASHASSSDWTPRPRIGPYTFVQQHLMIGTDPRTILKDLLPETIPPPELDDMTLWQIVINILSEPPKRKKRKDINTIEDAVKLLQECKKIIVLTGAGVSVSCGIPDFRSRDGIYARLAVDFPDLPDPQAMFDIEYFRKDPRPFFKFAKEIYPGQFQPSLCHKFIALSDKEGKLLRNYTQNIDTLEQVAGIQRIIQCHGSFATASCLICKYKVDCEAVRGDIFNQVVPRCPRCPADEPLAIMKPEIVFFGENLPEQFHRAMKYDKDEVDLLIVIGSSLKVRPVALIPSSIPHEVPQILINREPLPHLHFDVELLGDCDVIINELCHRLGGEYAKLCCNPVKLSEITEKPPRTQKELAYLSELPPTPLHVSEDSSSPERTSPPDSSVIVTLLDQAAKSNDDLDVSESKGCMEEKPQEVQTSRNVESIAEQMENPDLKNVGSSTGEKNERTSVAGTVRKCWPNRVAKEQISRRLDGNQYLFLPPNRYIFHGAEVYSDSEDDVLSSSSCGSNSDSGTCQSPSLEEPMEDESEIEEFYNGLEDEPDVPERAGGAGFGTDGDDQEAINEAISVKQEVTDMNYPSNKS
row,Structure (SMILES),TSA(without NAD+) / Primary screening (TSA) / delta Tm (K)
1,Cc1nc(-c2ccccn2)[nH]c(=O)c1CC(=O)NCc1cccc(Oc2ccccc2)c1,0.09
2,COc1ccc(N(C)S(=O)(=O)c2cccc(C(=O)Nc3ccc4ccccc4c3)c2)cc1,0.82
3,Cc1nc2ccccc2nc1SCc1cc(=O)n2ccsc2n1,0.02
4,Cn1c2ccccc2c2cc(S(=O)(=O)NCc3cccc(NC(=O)C4CC4)c3)ccc21,-0.03
5,Nc1nc(-c2c(-c3ccccc3)[nH]c3ccccc23)cs1,0.09
6,CC(C)(CNc1ncnc2ccsc12)C(N)=O,-0.02
7,COc1ccc(N(C)S(=O)(=O)c2cccc(C(=O)Nc3ccc(Br)c(C(F)(F)F)c3)c2)cc1,0.62
8,O=C1/C(=C/c2cccc(O)c2)Oc2cc(O)ccc21,-0.21
9,Cc1cccc2c(CC(=O)O)c(-c3ccccc3)[nH]c12,-0.02
10,O=C(Cn1[nH]c(=O)c2ccccc2c1=O)Nc1ccc(N2CCN(Cc3ccccc3)CC2)cc1,0.02
11,CC(NC(=O)COC(=O)c1ccc2c(c1)S(=O)(=O)c1ccccc1C2=O)C12CC3CC(CC(C3)C1)C2 (centres unmarked),0.17
12,COc1ccc(N(C)S(=O)(=O)c2cccc(C(=O)Nc3ccc(Br)cc3F)c2)cc1,0.07
13,O=C(CCl)c1c(-c2ccccc2)[nH]c2ccccc12,-0.04
14,O=C(CSc1nnnn1-c1ccc(O)cc1)N1N=C(c2ccc3ccccc3c2)CC1c1ccccc1 (centres unmarked),0.49
15,O=C(Nc1ccc(Oc2ncccn2)cc1)c1ccc(S(=O)(=O)Nc2ccc(F)cc2)cc1,-0.11
16,O=C(COc1ccccc1C(=O)Nc1ccc(S(=O)(=O)Nc2nccs2)cc1)Nc1cccc(C(F)(F)F)c1,0.98
17,CN(c1cccc(Cl)c1)S(=O)(=O)c1cccc(C(=O)Nc2sccc2C(N)=O)c1,0.18
18,O=C(CCc1c[nH]c2ccccc12)NCCc1ccco1,-0.05
19,CC(=O)N(c1nn(CN2CCN(c3ccc(C(N)=O)cn3)CC2)c(=S)s1)C1CC1,-0.23
20,Cc1sc2nc(CSc3ccccc3)nc(N3CCCC(C(N)=O)C3)c2c1C (centres unmarked),-0.12
21,O=C(NN/C=C1/C(=O)N(c2cccc(C(F)(F)F)c2)C(=O)c2ccccc21)c1cccc(S(=O)(=O)Nc2ccccc2Cl)c1,1.45
22,O=C(CCc1c[nH]c2ccccc12)Nc1ccc2nc[nH]c(=O)c2c1,0.26
23,CCSCCOC(=O)c1ccc2[nH]c(C(F)F)nc2c1,-0.04
24,NC(=O)c1ccc(C(=O)OCC(=O)Nc2ccccc2-c2ccccc2)cc1,-0.18
25,NC(=O)C1CCN(C(=O)c2ccc3[nH]c4c(c3c2)CCCC4)CC1,0.17

row,Structure (SMILES),TSA(without NAD+) / Primary screening (TSA) / delta Tm (K)
1,Cc1ccc(C(C)(C)C)cc1S(=O)(=O)Nc1cccc(C(=O)NNC(=O)c2cccc(S(=O)(=O)Nc3cccc(C(F)(F)F)c3)c2)c1,1.22
2,CN(Cc1nc2ccccc2s1)C(=O)CSc1nnc(CC2CCS(=O)(=O)C2)o1 (centres unmarked),-0.13
3,CCCCc1ccc(NC(=O)c2cccc(S(=O)(=O)N(C)c3cccc(Cl)c3)c2)cc1,0.58
4,COc1ccc(N(C)S(=O)(=O)c2cccc(C(=O)Nc3cccc(C#N)c3)c2)cc1,0.22
5,Cc1ccc(S(=O)(=O)N2CCN(C(=O)CSc3nnc(NCc4ccco4)s3)CC2)cc1,0.16
6,COC(=O)c1ccccc1NC(=O)Cc1c[nH]c2ccccc12,-0.22
7,Cc1cc2ccccc2n1CC(=O)NCC(Cc1ccccc1)N(C)C (centres unmarked),-0.12
8,Cc1ccc(-c2cc(C(=O)OC(C)C(=O)Nc3cccc([N+](=O)[O-])c3)[nH]n2)cc1 (centres unmarked),0.12
9,COc1cc(C=C(C(=O)NCC2CCCO2)C(=O)NCC2CCCO2)ccc1OCC(=O)Nc1ccc(C)cc1 (centres unmarked),-0.08
10,CCCNC(=O)Nc1ccc(OC)cc1,-0.12
11,NC(=O)COC(=O)c1ccc(OCC(=O)Nc2cccc(C(F)(F)F)c2)cc1,-0.02
12,Cc1nc(-c2ccc(CCNC(=O)c3ccc(NC(=O)c4cccs4)cc3)s2)cs1,0.63
13,Cc1ccc([N+](=O)[O-])cc1S(=O)(=O)Nc1ccc(C(=O)OC(C)C(=O)NC23CC4CC(CC(C4)C2)C3)cc1 (centres unmarked),0.86
14,COc1ccc(NC(=O)c2ccc(NC(=O)c3cnoc3C)cc2)cc1OCc1cccnc1,-0.18
15,CC(NC(=O)CNC(=O)CNC(=O)c1cccs1)c1ccccn1 (centres unmarked),-0.23
16,CC(=O)N1N=C(c2ccccc2)CC1c1ccc(Br)cc1 (centres unmarked),-0.02
17,COc1ccc(NC(=O)c2ccc(NC(=O)COC(=O)C34CC5CC(CC(Br)(C5)C3)C4)cc2)cc1,1.08
18,O=C(C1=C(O)C(=O)N(CCCN2CCOCC2)C1c1ccco1)c1cc2ccccc2o1 (centres unmarked),0.02
19,O=C(CCc1c[nH]c2ccccc12)Nc1cccc(S(=O)(=O)NCc2ccco2)c1,-0.01
20,CC(C)Oc1ccc(C(=O)C2=C(O)C(=O)N(CCCN3CCOCC3)C2c2cccs2)cc1 (centres unmarked),-0.23
21,NC(=O)C1CCN(c2ncnc3c2c(-c2ccccc2)cn3-c2cccc(C(F)(F)F)c2)CC1,-0.07
22,CC(C)Oc1ccc(C2C(C(=O)c3ccco3)=C(O)C(=O)N2CCCN2CCOCC2)cc1 (centres unmarked),-0.02
23,Cc1cc(C)c(NC(=O)CN(C)C(=O)CNC(=O)C(C)(C)C)c(C)c1,0.02
24,Cc1ccc(N(C)S(=O)(=O)c2cccc(C(=O)Nc3ccccc3Cl)c2)cc1,0.07
25,COc1ccc(N(C)S(=O)(=O)c2cccc(C(=O)Nc3ccc(-n4cnnn4)cc3)c2)cc1,0.59
